# Measurements from PubChem BioAssay (Tox21).
# Inconclusive results are not listed. The source made the active and inactive calls. The call rests on the fitted dose curve; in most records, active means well fitted activation curve with a large enough effect in the signal ratio in the repeat runs (not every such curve was filed as active); inconclusive means weak or mixed curves, or effect the other way; inactive means no such curve, though single readings can be large or run the other way; the % refers to the signal ratio.
# Biological target: Glucocorticoid receptor (Homo sapiens) (UniProt P04150)
# Test: qHTS assay to identify small molecule agonists of the glucocorticoid receptor (GR) signaling pathway (AID 720691)
# Conditions: GR-bla HeLa, beta-lactamase reporter ratio, 18 h; series mostly up to 62.4 µM
# Text: U.S. Tox21 Program National Center for Advancing Translational Sciences [NCATS] NIH Chemical Genomics Center [NCGC] U.S. Environmental Protection Agency [EPA] National Institutes of Environmental Health Sciences [NIEHS] National Toxicology Program [NTP] U.S. Food and Drug Administration [FDA] Tox21 Assay Overview: The Glucocorticoid receptor (GR) is one of the members of the nuclear receptor family of ligand-dependent transcription factors. GR plays a critical role in carbohydrate, protein and lipid metabolisms and programmed cell death. CellSensor GR-bla HeLa cell line (Invitrogen) contains a beta-lactamase reporter gene under the control of the glucocorticoid response element stably integrated into HeLa cells, a cervical cancer cell line that expresses glucocorticoid receptor. The activation of the reporter gene under culture conditions can be detected by fluorescence intensity. This cell line has been used to screen the Tox21 10K compound library and to identify the compounds that activate the GR signaling.
# Tox21 Assay Protocol Summary: The GR-bla HeLa cells were dispensed at 1500 cells/6 ul/well in 1536-well black wall/clear bottom plates using a Multidrop Combi (ThermoFisher Scientific, Waltham, MA) dispenser. After the assay plates were incubated at a 37 C/5% CO2 incubator for 4 hours, 23 nL of compounds dissolved in DMSO, positive controls or DMSO only was transferred to the assay plate by a pintool station (Kalypsys, San Diego, CA). The plates were incubated at 37 C for 18 hours. After 1 uL of LiveBLAzerTM B/G FRET substrate was added using a Flying Reagent Dispenser (Aurora Discovery, San Diego, CA), the plates were incubated at room temperature for 2 hours, and fluorescence intensity was measured by an Envision plate reader (PerkinElmer, Shelton, CT).
# Glucocorticoid receptor (Homo sapiens), sequence (P04150 whole entry, looked up): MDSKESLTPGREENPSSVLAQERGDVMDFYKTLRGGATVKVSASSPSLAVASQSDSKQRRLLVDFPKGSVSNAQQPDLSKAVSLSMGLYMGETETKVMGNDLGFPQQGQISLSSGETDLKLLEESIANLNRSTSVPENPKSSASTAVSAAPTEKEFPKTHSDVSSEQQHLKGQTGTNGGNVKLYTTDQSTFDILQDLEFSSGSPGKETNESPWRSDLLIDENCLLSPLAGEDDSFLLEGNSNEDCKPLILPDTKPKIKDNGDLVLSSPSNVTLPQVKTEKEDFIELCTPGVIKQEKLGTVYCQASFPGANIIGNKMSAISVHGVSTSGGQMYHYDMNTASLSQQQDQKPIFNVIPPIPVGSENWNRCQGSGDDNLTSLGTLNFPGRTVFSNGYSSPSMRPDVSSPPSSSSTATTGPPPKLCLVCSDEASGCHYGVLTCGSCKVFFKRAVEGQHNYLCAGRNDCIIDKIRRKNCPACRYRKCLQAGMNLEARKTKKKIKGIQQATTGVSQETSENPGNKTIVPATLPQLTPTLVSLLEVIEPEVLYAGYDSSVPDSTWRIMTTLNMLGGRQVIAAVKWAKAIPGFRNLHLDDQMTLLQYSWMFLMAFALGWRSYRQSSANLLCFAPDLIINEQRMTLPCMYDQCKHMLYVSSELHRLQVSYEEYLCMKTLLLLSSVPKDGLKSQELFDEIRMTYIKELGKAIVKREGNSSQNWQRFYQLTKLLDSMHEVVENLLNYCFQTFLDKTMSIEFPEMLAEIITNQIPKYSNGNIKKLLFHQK
row,SMILES,outcome
1,C=CC(=O)OCC(C)C,inactive
2,C=CC[C@]1(O)CC[C@H]2[C@@H]3CCC4=CC(=O)CCC4=C3C=C[C@@]21C,inactive
3,O=C(O)C(F)(F)C(F)(F)C(F)(F)C(F)(F)C(F)(F)C(F)(F)C(F)(F)C(F)(F)C(F)(F)F,inactive
4,ClP(Cl)(Cl)(Cl)Cl,inactive
5,Oc1ccc(Cl)c(Cl)c1Cl,inactive
6,[O-][Cl+]O,inactive
7,NCCCNCCCN,inactive
8,CC(C)(Cl)[N+](=O)[O-],inactive
9,CO[C@@H]1[C@H](OC(=O)NC(=O)CCl)CC[C@]2(CO2)[C@H]1[C@@]1(C)O[C@@H]1CC=C(C)C,inactive
10,Clc1ccc(C(OCCN2CCCCC2)c2ccccc2)cc1 (stereo not given),inactive
11,CC(O)(CS(=O)(=O)c1ccc(F)cc1)C(=O)Nc1ccc(C#N)c(C(F)(F)F)c1 (stereo not given),inactive
12,COP(=S)(OC)Oc1cc(Cl)c(I)cc1Cl,inactive
13,CN(C)c1ccc(N(C)C)cc1,inactive
14,COc1nn(C(=O)NS(=O)(=O)c2ccccc2OC(F)(F)F)c(=O)n1C,inactive
15,O=C(CCl)c1ccc(Cl)cc1Cl,inactive
16,CCC(COC(=O)c1cc(OC)c(OC)c(OC)c1)(c1ccccc1)N(C)C (stereo not given),inactive
17,Cc1ccc(-c2c(Cl)nc(C#N)n2S(=O)(=O)N(C)C)cc1,inactive
18,C[C@@H]1CC[C@H]2[C@@H](C)C(=O)O[C@@H]3O[C@@]4(C)CC[C@@H]1[C@]32OO4,inactive
19,ClCC(Br)CBr (stereo not given),inactive
20,CC1CC(CC2CCC(N)C(C)C2)CCC1N (stereo not given),inactive

row,SMILES,outcome
1,CCOc1ccc(C(C)(C)COCc2cccc(Oc3ccccc3)c2)cc1,inactive
2,COCC(C)N(C(=O)CCl)c1c(C)csc1C (stereo not given),inactive
3,CC(=O)CCC(C)=O,inactive
4,C=CC(=O)OC(C)(C)C,inactive
5,Cc1c(F)c(F)c(COC(=O)C2C(/C=C(\Cl)C(F)(F)F)C2(C)C)c(F)c1F (stereo not given),inactive
6,CCOC(=O)COc1cc(-c2nn(C)c(OC(F)F)c2Cl)c(F)cc1Cl,inactive
7,C=CCC1([C@H](C)CCC)C(=O)NC(=O)NC1=O,inactive
8,CCCCOC(=O)c1ccccc1C(=O)OCc1ccccc1,inactive
9,CCCCCCCCCCOC(=O)c1ccccc1C(=O)OCCCCCCCCCC,inactive
10,Nc1nc(N)nc(N)n1,inactive
11,CC(Cl)C(C)Cl (stereo not given),inactive
12,CCCC(=O)Cl,inactive
13,CCCN(CCCl)c1c([N+](=O)[O-])cc(C(F)(F)F)cc1[N+](=O)[O-],inactive
14,O=NN1CCCCCC1,inactive
15,CCOc1nc(F)cc2nc(S(=O)(=O)Nc3c(Cl)cccc3Cl)nn12,inactive
16,O=S1(=O)OC(c2cc(Br)c(O)c(Br)c2)(c2cc(Br)c(O)c(Br)c2)c2ccccc21,inactive
17,O=Cc1ccc2c(c1)OCO2,inactive
18,C=CC(=O)OCCCCO,inactive
19,O=C(O)COc1ccc(Cl)cc1,inactive
20,O=C(CBr)OCc1ccccc1,inactive
